# Data as given in PubChem BioAssay (NCATS).
# Results filed as inconclusive are left out. Values without a mark were called inactive. The source made the active and inactive calls. Calls come from the whole dose curve.
# Assay: Cell Viability - MRC5 (AID 434);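 note: potency reflects cytotoxicity seen as loss of intracellular ATP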
# Settings: MRC5 lung fibroblast viability, qHTS
# Excerpt: NIH Chemical Genomics Center [NCGC]
# NIH Molecular Libraries Screening Centers Network [MLSCN]
# National Institutes of Environmental Health Sciences [NIEHS]
# National Toxicology Program [NTP]
# We have developed a 1536-well cell-based assay for quantitative high throughput screening (qHTS) against a number of cell lines to determine in vitro cytotoxicity of small molecules. This particular assay uses the MRC5 cell line which is derived from normal human lung fibroblasts.
# NCGC Assay Protocol Summary:
# The CellTiter-Glo luminescent cell viability assay (Promega) is a homogeneous method to measure the number of viable cells in culture. The end point readout of this assay is based on quantitation of intracellular ATP, an indicator of metabolic activity, using the luciferase reaction. Luciferase catalyzes the oxidation of beetle Luciferin to oxyluciferin and light in the presence of ATP. The luminescent signal is proportional to amount of ATP present.
# Using the CellTiter-Glo luminescent cell viability assay, the amount of cellular ATP was measured in the MRC5 cell line with complete culture medium following compound treatment for 40 hours. The assay was performed in opaque white Kalypsys 1536-well plates. In the screen, tamoxifen and doxorubicin were used as positive controls. Library compounds were measured for their ability to cause acute toxicity in the cell line, as reflected by a decrease in intracellular ATP levels, in a concentration-dependent manner. Data were normalized to the controls for basal activity (DMSO only) and 100% inhibition (100 uM tamoxifen). AC50 values were determined from concentration-response data modeled with the standard Hill equation.
# qHTS protocol for CellTiter Glo MRC5 cellular assay
# [Step] [Parameter] [Value] [Description]
# 1. Reagent; 5 uL; 1500 MRC5 cells/well
# 2. Time; 5 hr; 37 °C incubation
# 4. Controls; 23 nL; Tamoxifen 0.34 uM to 100 uM & Doxorubicin 0.02 nM to 100 uM
# 5. Time; 40 hr; 37 °C incubation
# 6. Reagent; 5 uL; CellTiter Glo reagent
# 7. Time; 20 min; Room Temperature
# 8. Detection; Luminescence; Viewlux plate reader
# Keywords: cell viability, cytotoxicity, MRC5 cell line, luminescence, NTPHTS, NTPHTS_NCGC, NIEHS, EPA, DSSTox, MLSMR, MLSCN, NIH Roadmap, qHTS, NCGC
# Potency is the fitted concentration of half-maximal effect.
row,Compound,Potency
1,NC(N)=NC(N)=NCCc1ccccc1,> 92 µM
2,COc1ccc2cc3[n+](cc2c1OC)CCc1cc2c(cc1-3)OCO2,> 92 µM
3,Cc1noc(NS(=O)(=O)c2ccc(N)cc2)c1C,> 92 µM
4,NNC(=O)c1ccncc1,> 92 µM
5,O=C(O)c1cc(=O)[nH]c(=O)[nH]1,> 92 µM
6,CCc1cc(C(N)=S)ccn1,> 92 µM
7,CC1=NN(c2ccccc2)C(=O)C1,> 92 µM
8,N=C(N)c1ccc(OCCCCCOc2ccc(C(=N)N)cc2)cc1,> 92 µM
9,CC[C@H](C)C(=O)O[C@H]1C[C@@H](C)C=C2C=C[C@H](C)[C@H](CC[C@@H]3C[C@@H](O)CC(=O)O3)[C@H]21,> 92 µM
10,Cc1ccnc2c1NC(=O)c1cccnc1N2C1CC1,> 92 µM
11,CN(C)c1ccc(C(=C2C=CC(=[N+](C)C)C=C2)c2ccc(N(C)C)cc2)cc1,4.08 µM (active)
12,C[C@]12C=CC(=O)C=C1CC[C@@H]1[C@@H]2C(=O)C[C@@]2(C)[C@H]1CC[C@]2(O)C(=O)CO,> 92 µM
13,CC(=O)[C@H]1CC[C@H]2[C@@H]3CCC4=CC(=O)CC[C@]4(C)[C@H]3CC[C@]12C,> 92 µM
14,O=C(N[C@H](CO)[C@H](O)c1ccc([N+](=O)[O-])cc1)C(Cl)Cl,> 92 µM
15,Cc1cc(NS(=O)(=O)c2ccc(N)cc2)no1,> 92 µM
16,Cc1nnc(NS(=O)(=O)c2ccc(N)cc2)s1,> 92 µM
17,Cc1ncc([N+](=O)[O-])n1CCO,> 92 µM
